Consider 10 compounds from PubChem BioAssay (EPA / NIEHS).

The term AC50 denotes the concentration giving half of the maximal activity seen.

Test [1] can be described thus: CCTE_Harrill_HTTr_Viability_MCF7: CCTE's 6-hour Cell Viability Assessment for the High-Throughput Transcriptomics (HTTr) Platform, in MCF-7 cells cultured in DMEM + 10% fetal bovine serum, Harrill Lab (AID 2284010). An outline of the steps: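 Eight-point concentration series, six-hour exposure. Propidium iodide exclusion imaged to assess membrane integrity as a cytotoxicity readout; bidirectional fitting was done with DMSO as negative control and activity baseline.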

Test [2] can be described thus: CCTE_Harrill_HTTr_Apoptosis_MCF7: CCTE's 6-hour Apoptosis Assessment for the High-Throughput Transcriptomics (HTTr) Platform, in MCF-7 cells cultured in DMEM + 10% fetal bovine serum, Harrill Lab (AID 2284011). In short, it runs like this:
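MCF-7 (DMEM + 10% FBS), 384-well; 8-pt dilution series, 6 h chemical exposure; caspase-3/7 activation via CellEvent Caspase 3/7 Green, HCI; bidirectional fit vs DMSO.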

Test [3] is described as follows: CCTE_Harrill_HTTr_CellCount_MCF7: CCTE's Cell Proliferation Assessment for the High-Throughput Transcriptomics (HTTr) Platform, Harrill Lab (AID 2284012; active means hit-call score of the fitted dose curve at least 0.9, where 1 is the maximum;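 further: count of Hoechst-stained nuclei per well by high-content imaging in MCF-7 cells; cells exposed to compound for six hours; intended direction is loss of nuclei count meaning fewer cells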). An outline of the steps:
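For this full-screen endpoint, MCF-7 cultures received eight compound dilutions for six hours. Well nuclei counts from Hoechst imaging were analyzed relative to DMSO.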

A short description of test [4]: CCTE_Simmons_MITO_basal_resp_rate: CCTE's HepG2 Seahorse XF Respirometric Screening Assay at Basal Respiratory State, Simmons Lab (AID 2284001). Particulars: actives raise or lower the signal. In short, it runs like this:
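Basal-phase OCR of HepG2 cells on a Seahorse XF96, analysed by bidirectional fit relative to DMSO vehicle; chemicals at 7 concentrations, 125 nM–100 uM final; three biological replicates; fenpyroximate and 2,4-dinitrophenol positive controls.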

A short description of test [5]: CCTE_Simmons_MITO_max_resp_rate: CCTE's HepG2 Seahorse XF Respirometric Screening Assay at Maximal Respiratory State [uncoupled], Simmons Lab (AID 2284002). Particulars: actives raise or lower the signal. An outline of the steps:
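Read-out is oxygen consumption rate at maximal respiration, taken after FCCP uncoupling of compound-treated HepG2 cells. Seven final concentrations from 125 nM to 100 uM were tested, each in three biological replicates.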

The nature of test [6]: CCTE_Simmons_MITO_viability: CellTiter-Glo Viability Assessment for CCTE's HepG2 Seahorse XF Respirometric Screening Assay [post-hoc], Simmons Lab (AID 2284007; active means hit-call score of the fitted dose curve at least 0.9, where 1 is the maximum). In short, it runs like this:
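Post-hoc viability check on the HepG2 respirometry plates: luciferase-based ATP signal measured once, after 90 min compound exposure spanning 125 nM–100 uM final. Activity was referenced to DMSO as baseline.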
(Cellular ATP, detected with luciferase, serves as a proxy for viable cell number.)

The nature of test [7]: CCTE_Shafer_MEA_acute_spike_number: CCTE's Neural Acute Assay for Total Number of Spikes, Shafer Lab (AID 2284008).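 On AC50: curve fitted for decrease in spike count so AC50 reflects inhibitors.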 In short, it runs like this: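 Read-out is the total spike count over 40 min, expressed as percent change from each well's own pre-treatment baseline and fitted in the loss direction against DMSO. Rat cortical neurons were exposed at 0.03-40 uM on DIV 13 or 15.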

Test [8] in a line: CCTE_Shafer_MEA_acute_firing_rate_mean: CCTE's Neural Acute Assay for Mean Firing Rate, Shafer Lab (AID 2284009).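 Further: analyzed for loss of signal so actives lower firing rate relative to DMSO.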 An outline of the steps: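 Rat cortical neuron cultures matured to DIV 13 or 15, equilibrated 20 min at 37 C, then recorded 40 min for baseline. Compound (0.03-40 uM) added and a further 40 min recorded; percent change in mean firing rate calculated per well.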
Test [9] can be described thus: CCTE_Shafer_MEA_acute_burst_number: CCTE's Neural Acute Assay for Single-Electrode Bursts, Shafer Lab (AID 2284013). An outline of the steps: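 Percent change in single-electrode burst number per well, from 40-min recordings taken before and after adding compound (0.03-40 uM) to primary rat cortical neurons on MEA plates at DIV 13 or 15, 37 C.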
Test [10] in a line: CCTE_Shafer_MEA_acute_burst_duration_mean: CCTE's Neural Acute Assay for Mean Burst Duration, Shafer Lab (AID 2284014).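 Further: hits are decreases in mean burst duration relative to DMSO controls.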 An outline of the steps: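 Rat cortical cultures, DIV 13/15; 40 min baseline, then 40 min with compound (0.03-40 uM), 37 C. Spikes: 300-5000 Hz band-pass, 8x rms threshold. Read-out: % change in mean single-electrode burst duration, DMSO-referenced, loss direction.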

The nature of test [11]: CCTE_Shafer_MEA_acute_per_burst_spike_number_mean: CCTE's Neural Acute Assay for Average Number of Spikes Per Burst, Shafer Lab (AID 2284015).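 Further: hits are decreases in mean spikes per burst versus baseline.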 An outline of the steps: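 Primary rat cortical neurons on 48-well MEA plates, treated on DIV 13 or 15 at 0.03-40 uM. Spontaneous activity recorded 40 min before and 40 min after compound at 37 C; percent change in mean spikes per single-electrode burst per well, fitted in the loss direction versus DMSO.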

The nature of test [12]: CCTE_Shafer_MEA_acute_burst_percentage_mean: CCTE's Neural Acute Assay for Percentage of Spikes in a Burst, Shafer Lab (AID 2284017).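 On AC50: curve fitted for loss of signal so potency reflects decreased burst percentage.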 In short, it runs like this:
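Primary rat cortical neurons on 16-electrode MEA wells; 40 min baseline recorded at DIV 13 or 15, then 40 min after compound (0.03-40 uM) at 37 C. Well-mean fraction of spikes in single-electrode bursts; percent change from baseline, DMSO as negative control.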

Test [13] can be described thus: CCTE_Shafer_MEA_acute_burst_percentage_std: CCTE's Neural Acute Assay for Standard Deviation of Burst Percentage, Shafer Lab (AID 2284018).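 Further: fitted in the negative direction so actives lower burst percentage SD.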 An outline of the steps: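 Rat primary cortical neurons on 48-well MEAs, DIV 13 or 15, 37 C. 40-min baseline then 40-min recording with compound (0.03-40 uM); well-level SD of per-electrode burst spike percentage, expressed as percent change from baseline.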

Test [14] can be described thus: CCTE_Shafer_MEA_acute_per_network_burst_spike_number_mean: CCTE's Neural Acute Assay for Average Number of Spikes in a Network Burst, Shafer Lab (AID 2284019).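 On AC50: curve fitted for loss of signal so actives reduce spikes per network burst.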 In short, it runs like this:
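Rat cortical cultures, DIV 13/15; spike threshold 8x rms noise, 300-5000 Hz band-pass, 12.5 kHz sampling; wells need >/= 10 active electrodes. Compound 0.03-40 uM, 40 min, 37 C; % change vs own baseline, DMSO negative control.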

The nature of test [15]: CCTE_Shafer_MEA_acute_per_network_burst_spike_number_std: CCTE's Neural Acute Assay for Standard Deviation of Number of Spikes in a Network Burst, Shafer Lab (AID 2284020).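 Further: fitted for decrease in spike-number SD versus DMSO so actives lower it.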 An outline of the steps: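 Rat cortical cultures, DIV 13/15, 37 C; 20-min stabilisation, 40-min baseline, compound 0.03-40 uM, 40-min re-record. Spikes detected at 8x rms noise (300-5000 Hz band-pass). Readout: % change from baseline in per-burst spike-number SD.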

Inconclusive results are not listed. Activity calls are given as the source filed them. How the source made its calls, unless noted: active means hit-call score of the fitted dose curve at least 0.9, where 1 is the maximum; inactive means score below 0.9.

Turning to `CCN(CC)C(=O)c1cccc(C)c1`, the outcome in [1], in test [2] and in test [3] was inactive.
On to `CCCCCOC(=O)COc1cc(N2C(=O)C3=C(CCCC3)C2=O)c(F)cc1Cl`, for which the outcome in [1], in test [2] and in test [3] was inactive.
On to `CCC(O)=C1C(=O)CC(C(=O)O)CC1=O` (configuration not stated), for which the result in test [1] and in [2] was inactive.
As to `CCCCOC(=O)[C@@H](C)Oc1ccc(Oc2ccc(C(F)(F)F)cn2)cc1`, the compound was classed as inactive in [4], in test [5], in test [6], in test [1], in [2] and in test [3].
As to `C[C@]12C[C@H](O)[C@H]3[C@@H](CCC4=CC(=O)CC[C@@]43C)[C@@H]1CC[C@@H]2C(=O)CO`, the AC50 in test [4] was 42000 nM (active). For the same compound, the compound was called inactive in test [5], in test [6], in test [1], in [2] and in test [3].
With `CCOC(=O)c1ccc(O)cc1`, the result in [1], in test [2] and in test [3] was inactive.
`CCCCCCC(C)OC(=O)COc1nc(F)c(Cl)c(N)c1Cl` (configuration not stated): the result in [1] and in test [2] was inactive.
Take `O=C(Nc1ccc([N+](=O)[O-])cc1Cl)c1cc(Cl)ccc1O`: the AC50 is 1570 nM (active) in test [4]; 928 nM (active) in test [5]; 115 nM (active) in [7]; 114 nM (active) in [8]; 94.4 nM (active) in test [9]; 621 nM (active) in [10]. For the same compound, the AC50 in test [11] is 292 nM (active); in test [12], 269 nM (active); in test [14], 179 nM (active); in [15] it was 370 nM (active). In addition, the outcome in test [1], in test [2] and in test [13] was inactive.
In the case of `CCCOC(=O)NCCCN(C)C`, the result in test [1] and in [2] was inactive.
For `CC(C)(C)[C@@H](O)[C@@H](Cc1ccc(Cl)cc1)n1cncn1`, the outcome in test [7], in test [8], in test [1], in test [2], in [3] and in [9] was inactive. Also, the compound was called inactive in test [11], in test [12], in [13], in test [14] and in test [15]. In [10], the AC50 was 25100 nM (active).
